TRHR agonist – activates the human TRH receptor | TRHR cells, calcium flux fluo-8, FDSS agonist mode | activation, % at 2 µM | P34981 | hit rate 0.18% among 360,000 | AID 493084; note: 0% is about no effect
Target sequence (P34981 whole entry, looked up): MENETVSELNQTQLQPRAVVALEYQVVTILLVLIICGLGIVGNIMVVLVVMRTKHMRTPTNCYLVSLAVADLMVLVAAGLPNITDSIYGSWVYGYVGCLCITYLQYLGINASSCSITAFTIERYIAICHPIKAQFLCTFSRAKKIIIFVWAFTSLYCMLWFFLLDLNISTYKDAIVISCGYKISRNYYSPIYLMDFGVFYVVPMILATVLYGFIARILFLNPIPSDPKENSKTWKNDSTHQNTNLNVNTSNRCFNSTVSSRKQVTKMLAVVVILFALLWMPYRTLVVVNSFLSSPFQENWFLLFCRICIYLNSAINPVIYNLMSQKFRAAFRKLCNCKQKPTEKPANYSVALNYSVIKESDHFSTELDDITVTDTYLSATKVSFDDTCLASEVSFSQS
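Read-out: compound-evoked intracellular calcium rise in TRHR cells, fluo-8 dye, kinetic FDSS fluorescence at 1 s/cycle following a 10-cycle baseline. Cells cultured overnight before dye loading (30 min–1.5 h, RT).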
D1 antag – blocks dopamine activation of the human D1 receptor | P21728 | HEK293 TREx D1 cells, calcium flux, dopamine EC80; active compounds read low | activity change, negative = inhibition, % at 10 µM | hit rate 3.2% among 360,000 | AID 504652; in the data active = activity change below about -30%; note: % is set by controls: 0 for no effect and ±100 for the full control effect
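Allosteric or orthosteric antagonism assessed as attenuation of the calcium response to EC80 dopamine, added 180 s after compound, in induced HEK293 Trex D1 cells loaded with no-wash calcium dye.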
GRP78 ERSR act – inducers of ER stress response in human glioma cells | AID 602332 | hit rate 0.02% among 420,000 | U87-MG GRP78 promoter luciferase reporter, 16 h | Potency, µM, for the others: at the highest dose activation, usual class: activators; active = well fitted activation curve with a large enough effect; inconclusive = small, poorly fitted or top-dose-only effect; inactive = no such curve, though single readings can be large or run the other way; note: potency is the fitted concentration of half-maximal effect; series mostly up to about 76 µM; % of control where 0% means no effect; nearly all actives have a fitted effect of over 35% in size
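ERSR induction read as luciferase luminescence (Bright-Glo, 10 min at room temperature) in stably transfected human U87-MG glioma cells exposed to compounds for 16 h, using GRP78 as sensor.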
D1 agonist – agonists of human D1 dopamine receptor; P21728; HEK293 T-REx D1 cells, calcium flux, agonist mode; activation, % at 2 µM; hit rate 1% among 360,000; AID 504660; note: 0% is about no effect
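Tetracycline-induced HEK293 TREx D1 cells, force-coupled to calcium signalling, were dye-loaded with a no-wash calcium kit. Compound was pin-added after a 10 s baseline. Fluorescence was read kinetically at 1 cycle/s for 180 s, with calcium rises flagged as agonism.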
TRHR enhancer – allosteric enhancers of human TRH receptor; P34981; TRHR cells, fluo-8 calcium fluorescence, EC20 TRH enhancement; enhancement, % at 2 µM; hit rate 0.66% among 360,000; AID 493056; in the data active = enhancement above about 30%; note: 0% is about no effect
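Enhancer read-out: after compound pinning and an initial kinetic agonist-mode read, an EC20 of TRH (10 nM final) was injected and fluo-8 calcium signal (Ex 480/Em 530) followed at 1 s/cycle for 100 cycles in TRHR-expressing cells.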
D1 potentiator – enhances dopamine response at the human D1 receptor. P21728. HEK293 TREx D1 cells, calcium flux, dopamine EC20 potentiation. potentiation, % at 10 µM. hit rate 0.036% among 360,000; in the data active = potentiation above about 30%; note: 0% is about no effect
The depositor's hits bear a star; u = inconclusive; x = not tested or not shown. This is a sample that favours compounds with a hit; in the whole collection about 4% have one here. Cut-off read from the data, not from the text of the source, unless noted: active = activation above about 30%; inactive = the rest.

SMILES | TRHR agonist | D1 antag | GRP78 ERSR act | D1 agonist | TRHR enhancer | D1 potentiator
COc1ccc(N2CCN(C(=O)c3cc(NS(=O)(=O)c4ccc(F)cc4)ccn3)CC2)cc1 | 0 | 1 | -1% | -2 | 0 | 0
CC1CN(C(=O)Nc2ccc(C(=O)NCc3ccccc3F)cc2)c2ccccc2S1 (configuration not stated) | -2 | 7 | -1% | 9 | 1 | -2
COc1ccc(/C(C)=N/NC(=O)c2nnn(-c3nonc3N)c2-c2ccccc2)cc1 | 16 | 30 | -5% | 50* | 12 | -5
O=C(N/N=C(\c1ccccc1)c1cccnc1)c1cccc(F)c1 | -1 | -41* | -9% | 2 | -4 | -3
COc1ccc(-n2nnnc2SCC(=O)NCc2ccco2)cc1OC | 0 | -16 | 1% | 1 | 2 | -2
CCc1cc2c(CN3CCN(CC)CC3)cc(=O)oc2cc1O | 1 | -14 | 0% | 5 | -4 | -2
Cc1ccc2c(c1)N(C(=O)CCC(=O)NCCCN1CCC(Cc3ccccc3)CC1)CCO2 | 1 | -40* | -6% | 23 | -3 | -11
CN(C)S(=O)(=O)Oc1ccsc1C(=O)Nc1cccc(Cl)c1 | -1 | -42* | -2% | 0 | 3 | -2
Cc1ccc(C)c(N2CCN(C(=O)c3ccc4c(c3)N(Cc3ccc(F)cc3)C(=O)c3ccccc3S4=O)CC2)c1 (configuration not stated) | 0 | 3 | -2% | 3 | 0 | 1
Nc1ccc(-c2c3ccc(=O)cc-3oc3cc(O)ccc23)c(C(=O)O)c1 | -1 | 0 | -1% | 355* | 19 | 1
Cc1ccc(C(=O)C2CCN(CC(=O)N3CCN(c4ccc(F)cc4)CC3)CC2)cc1 | 0 | -31* | -2% | 5 | 1 | -4
CC(C)Cc1ccc([C@@H](C)C(=O)NS(C)(=O)=O)cc1 | x | x | 3% | x | x | x
CCCCCNc1nc2sc3c(c2c(=O)n1-c1cccc(Cl)c1)CCN(C)C3 | 0 | -85* | -5% | 0 | -23 | -5
Cn1c(CN2CCOCC2)nnc1SCC(=O)Nc1nccs1 | 1 | 8 | 0% | 3 | -1 | -3
CCCCCCN1C=CC(=C/C=C(\C#N)C(=O)OCC)C=C1 | 165* | -7 | 1% | 178* | 31* | -5
CN(C)CCn1c(C(=O)Nc2ccccc2)cc2ccccc21 | 0 | -43* | 1% | 3 | 3 | -14
C/C(N)=C(/C#N)C(=O)CSc1nnc(-c2ccc(OC(F)F)cc2)o1 | 0 | -37* | 3% | 4 | 0 | -7
Cc1ccccc1OCC(O)CN1CCN(CCN2C(=O)c3cccc4cccc(c34)C2=O)CC1 (configuration not stated) | -1 | 3 | -4% | -1 | -2 | -10
N#C/C(=N\Nc1cccc(C(F)(F)F)c1)C(=O)c1ccsc1 | 0 | -32* | 0% | 22 | 1 | -3
COc1cc(C(C)=O)ccc1OCC(O)CN1CCN(S(=O)(=O)c2ccccc2)CC1 (configuration not stated) | 0 | -31* | -6% | 0 | -5 | 0
CCNc1ccc(C(=O)OCC(=O)NCc2ccccc2Cl)cc1[N+](=O)[O-] | 0 | -88* | 0% | 2 | 5 | -1
Cc1ccc(S(=O)(=O)N2CCCC2C(=O)OCc2nc3ccccc3s2)cc1 (configuration not stated) | -2 | 1 | -2% | 45* | 0 | -3
CCn1c2ccccc2c2cc(NC(=O)c3coc(=O)c(Br)c3)ccc21 | 5 | -32* | x | 15 | -2 | -5
CS(=O)(=O)c1ccc(C(=O)NCC2(N3CCOCC3)CCCCC2)cc1 | x | x | -2% | x | x | x
Cc1ccc(-c2ccc(C3C(C#N)=C(N)Oc4n[nH]c(C)c43)o2)cc1 (configuration not stated) | 0 | -48* | 4% | 14 | 2 | -12
SMILES | TRHR agonist | D1 antag | GRP78 ERSR act | D1 agonist | TRHR enhancer | D1 potentiator
c1ccc(OCCn2c(COc3ccccc3)nc3ccccc32)cc1 | 2 | 2 | 0% | 22 | -3 | 0
Cn1c(=O)n(C)c2cc([N+](=O)[O-])c(N3CCN(C(=O)c4cccc(F)c4)CC3)cc21 | 0 | -9 | -1% | 6 | -4 | -2
O=C(O)c1cc(S(=O)(=O)O)cc(Nc2c3ccccc3nc3ccccc23)c1O | 0 | -5 | -3% | 8 | -7 | -5
O=C(Nc1cccc(F)c1)Nc1ccc2c(c1)CCC2 | 1 | -84* | -2% | 20 | 5 | -10
CCOc1ccc(NC(=O)CSc2nnnn2C2CCCC2)cc1 | -2 | -1 | -4% | 47* | -6 | x
COc1cccc(-c2cc(C(F)(F)F)c3c(N)c(C#N)sc3n2)c1 | 5 | -9 | x | 34* | 17 | 17
CCOc1cc(/C=C(\C#N)C(=O)Nc2ccccc2[N+](=O)[O-])ccc1OCc1cccc2ccccc12 | -1 | -25 | x | 2 | -4 | -3
Cc1cc(=O)n(Cc2ccco2)c(=S)[nH]1 | x | x | -1% | x | x | x
O=C(/C=C/c1ccccc1)C1=C(O)C(=O)N(CCO)C1c1ccc2c(c1)OCO2 (configuration not stated) | -1 | -6 | 0% | 2 | 36* | -5
CN(C)c1ccc(N=C/C=C2/N(C)c3ccccc3C2(C)C)cc1 | 3 | -30* | -6% | 22 | -6 | -12
Cc1nn(CC(=O)NC(=O)NC2CCCC(C)C2C)c(=O)c(C#N)c1C (configuration not stated) | 0 | 9 | -5% | -2 | -16 | -3
CCCCC(=O)Nc1cccc(C(C)O)c1 (configuration not stated) | 0 | -4 | x | 2 | 0 | -8
CCOC(=O)C1=C(O)c2ccccc2C(=O)/C1=C\c1ccc(C)cc1 | 9 | -14 | -13% | 34* | -1 | 1
O=C(NCc1ccccc1CN1CCCC1)c1ccc(OCc2cscn2)cc1 | 1 | -17 | -4% | 13 | 4 | x
N#CN=C(c1ccccc1)c1ccccc1 | 0 | 15 | -2% | 1 | 16 | -3
CCNS(=O)(=O)c1c(C)cc(N2CCCC2=O)cc1C | 0 | -11 | -10% | 4 | 2 | -2
CC(Oc1ccc(Cl)cc1Cl)C(=O)NNC(=O)C(=O)N1CCCCC1 (configuration not stated) | 1 | -86* | -5% | 1 | 1 | -1
COc1ccc(CCC(=O)NNC(=S)NCc2ccc(F)cc2)cc1 | 1 | 14 | 0% | 5 | -2 | -4
CCCN1C[C@H](CSC)C[C@@H]2c3cccc4[nH]cc(c34)C[C@H]21 | 1 | -88* | -4% | 51* | -7 | -6
Cc1ccc(S(=O)(=O)N(C)C)cc1NC(=O)C1CCCC1 | 1 | 9 | -2% | 11 | -2 | 7
CCC(=O)N1CCc2cc(S(=O)(=O)NCCC(=O)Nc3ccc(C)cc3)ccc21 | -1 | -9 | -2% | -1 | 0 | 0
